Data: the supplement of paper PMC7724964

Columns and labels:
Assay in all cases: phage ELISA signal ratio (GST-PRM binding over GST background); higher = stronger binding of peptide-phage to the PRM
[1] = molecular target: T1, WDR74 1-387 WD40 (domain begin residue: 1, domain end residue: 387), Q6RFH5
T1 chain: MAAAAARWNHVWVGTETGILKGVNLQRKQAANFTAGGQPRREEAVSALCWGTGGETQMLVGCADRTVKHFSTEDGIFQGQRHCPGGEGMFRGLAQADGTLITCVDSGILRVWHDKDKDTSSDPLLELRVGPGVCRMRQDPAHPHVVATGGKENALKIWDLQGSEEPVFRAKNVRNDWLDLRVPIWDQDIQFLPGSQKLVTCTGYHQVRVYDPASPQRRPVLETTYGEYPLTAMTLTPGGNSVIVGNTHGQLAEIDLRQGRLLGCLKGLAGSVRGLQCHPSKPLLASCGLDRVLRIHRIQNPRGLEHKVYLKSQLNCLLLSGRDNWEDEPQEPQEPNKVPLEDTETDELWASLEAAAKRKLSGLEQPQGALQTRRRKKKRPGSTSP
Outline: (§1)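 An M13 phage library with randomized hexadecapeptides on the gene-8 major coat protein, each peptide lacking cysteine and flanked by glycine, was selected for five rounds against human peptide recognition domains fused to the C-terminus of glutathione S-transferase (GST) and expressed in 96-well plates. Approximately 48 clones from rounds 4 and 5 went to phage ELISA. The reported value is the ELISA signal on the GST-domain fusion over the signal on GST alone, and positive clones were sequenced.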

[2] = molecular target: T2, ZGPAT 120-268 zf-CCCH+TUDOR (domain begin residue: 120, domain end residue: 268), Q8N5A5
T2 chain: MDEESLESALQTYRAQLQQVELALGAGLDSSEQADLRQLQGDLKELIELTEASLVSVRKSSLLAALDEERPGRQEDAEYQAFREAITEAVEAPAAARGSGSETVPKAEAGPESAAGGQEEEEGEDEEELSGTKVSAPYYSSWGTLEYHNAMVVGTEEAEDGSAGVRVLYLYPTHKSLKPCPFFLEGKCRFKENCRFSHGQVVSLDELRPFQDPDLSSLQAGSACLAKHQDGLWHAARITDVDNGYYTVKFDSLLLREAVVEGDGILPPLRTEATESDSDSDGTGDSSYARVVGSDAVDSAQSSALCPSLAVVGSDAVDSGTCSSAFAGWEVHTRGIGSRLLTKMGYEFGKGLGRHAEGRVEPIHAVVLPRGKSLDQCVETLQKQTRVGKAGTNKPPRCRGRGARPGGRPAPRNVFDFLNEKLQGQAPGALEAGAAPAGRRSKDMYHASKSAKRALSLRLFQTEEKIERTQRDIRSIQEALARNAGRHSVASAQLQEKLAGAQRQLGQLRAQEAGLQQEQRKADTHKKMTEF
Outline: as §1

[3] = molecular target: T3, YWHAG 1-247 14-3-3 (domain begin residue: 1, domain end residue: 247), P61981
T3 chain: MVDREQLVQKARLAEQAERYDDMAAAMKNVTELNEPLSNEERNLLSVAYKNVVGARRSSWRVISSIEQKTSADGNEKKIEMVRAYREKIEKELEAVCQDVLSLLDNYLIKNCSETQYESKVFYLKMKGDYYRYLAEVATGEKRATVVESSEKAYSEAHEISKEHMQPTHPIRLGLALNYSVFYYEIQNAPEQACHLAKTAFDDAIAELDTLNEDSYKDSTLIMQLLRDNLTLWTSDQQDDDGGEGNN
Outline: as §1

[4] = molecular target: WDR5 20-334 WD40 (domain begin residue: 20, domain end residue: 334), P61964
Outline: as §1

[5] = molecular target: T4, YWHAZ 1-245 14-3-3 (domain begin residue: 1, domain end residue: 245), P63104
T4 chain: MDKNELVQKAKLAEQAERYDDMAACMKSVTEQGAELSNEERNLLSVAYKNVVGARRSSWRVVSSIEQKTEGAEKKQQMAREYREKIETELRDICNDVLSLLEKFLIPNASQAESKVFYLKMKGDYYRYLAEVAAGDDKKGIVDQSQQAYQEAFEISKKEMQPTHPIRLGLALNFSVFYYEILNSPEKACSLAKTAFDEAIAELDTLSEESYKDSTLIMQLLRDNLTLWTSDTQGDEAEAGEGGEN
Outline: as §1

[6] = molecular target: T5, YWHAB 1-246 14-3-3 (domain begin residue: 1, domain end residue: 246), P31946
T5 chain: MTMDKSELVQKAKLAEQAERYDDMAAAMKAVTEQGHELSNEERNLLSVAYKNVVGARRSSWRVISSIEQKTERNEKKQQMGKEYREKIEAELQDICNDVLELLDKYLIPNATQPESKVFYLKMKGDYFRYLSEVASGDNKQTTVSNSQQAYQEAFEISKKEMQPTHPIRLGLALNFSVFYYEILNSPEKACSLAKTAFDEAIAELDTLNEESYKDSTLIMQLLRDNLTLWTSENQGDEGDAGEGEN
Outline: as §1

[7] = molecular target: T6, YWHAH 2-246 14-3-3 (domain begin residue: 2, domain end residue: 246), Q04917
T6 chain: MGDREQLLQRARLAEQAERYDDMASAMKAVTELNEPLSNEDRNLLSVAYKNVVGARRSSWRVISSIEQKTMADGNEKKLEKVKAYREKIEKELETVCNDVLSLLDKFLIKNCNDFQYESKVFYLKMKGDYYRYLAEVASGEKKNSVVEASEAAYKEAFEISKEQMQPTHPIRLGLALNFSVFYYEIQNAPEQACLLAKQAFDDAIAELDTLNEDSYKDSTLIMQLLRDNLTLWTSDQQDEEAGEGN
Outline: as §1

[8] = molecular target: T7, YWHAE 1-255 14-3-3 (domain begin residue: 1, domain end residue: 255), P62258
T7 chain: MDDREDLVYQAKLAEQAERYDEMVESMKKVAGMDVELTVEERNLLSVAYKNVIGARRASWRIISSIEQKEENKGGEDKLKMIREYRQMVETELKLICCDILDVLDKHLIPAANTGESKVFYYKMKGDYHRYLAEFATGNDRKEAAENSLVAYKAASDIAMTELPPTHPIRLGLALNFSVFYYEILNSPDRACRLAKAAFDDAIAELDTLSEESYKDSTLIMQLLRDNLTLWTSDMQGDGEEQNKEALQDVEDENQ
Outline: as §1

WHWPELQDLMSIGMDE was tested. Which “phage ELISA signal ratio” value [1] did it give?
The value was 2.99.

With DYMSTLFDSIPTHVST as the binder, how does the “phage ELISA signal ratio” value [2] read?
Its value is 8.28.

Which “phage ELISA signal ratio” value [3] does the source give for PSPQPWWTDWHAEWVN here?
The value was 16.1.

How did the “phage ELISA signal ratio” value [1] turn out when DMWAMWHEWVEQEPQD was run?
Its value is 2.88.

How did the “phage ELISA signal ratio” value [4] turn out when AARTHAQEYHKGIMAS was run?
Its value is 21.6.

How did the “phage ELISA signal ratio” value [3] turn out when PQSLQEAMVVWQTWSG was run?
Its value is 21.6.

With VKSYYTTWHVQWLMDW as the binder, how does the “phage ELISA signal ratio” value [5] read?
Its value is 6.31.

With HKMEPWYTDWHADFLM as the binder, how does the “phage ELISA signal ratio” value [6] read?
The value was 9.61.

For SLEWLDLAQWTDPHQR, which “phage ELISA signal ratio” value [7] is on record?
The value was 19.8.

Which “phage ELISA signal ratio” value [4] does the source give for IKETAHMDERPKMISR here?
Its value is 15.8.

With NARTDAWWSQQSLQQH as the binder, how does the “phage ELISA signal ratio” value [4] read?
Its value is 9.86.

For GLHQLDWLDLADIYPK, which “phage ELISA signal ratio” value [7] is on record?
Its value is 18.7.

How did the “phage ELISA signal ratio” value [8] turn out when YMQNLDTQWMLWLQGP was run?
The value was 9.78.

Which “phage ELISA signal ratio” value [4] does the source give for ARTWYMHQQEAMADQK here?
The value was 26.3.

Which “phage ELISA signal ratio” value [7] does the source give for LEWLDLAQWHGGENSR here?
Its value is 21.

With DYMSQLWDHMSVDIYP as the binder, how does the “phage ELISA signal ratio” value [2] read?
The value was 5.82.

How did the “phage ELISA signal ratio” value [4] turn out when GRWVPVQDVPRFEIED was run?
Its value is 19.

For SARTGYDNYLKPSSQQ, which “phage ELISA signal ratio” value [4] is on record?
Its value is 22.

With GAARTQGVEWHSQHSH as the binder, how does the “phage ELISA signal ratio” value [4] read?
The value was 14.9.

With RTDPEQYQRTMMVPRG as the binder, how does the “phage ELISA signal ratio” value [4] read?
Its value is 12.1.

VPSLVMPQDQPVMVSR was tested. Which “phage ELISA signal ratio” value [4] did it give?
Its value is 12.8.

How did the “phage ELISA signal ratio” value [4] turn out when FELAGRWEPLMMYEWV was run?
Its value is 12.8.

How did the “phage ELISA signal ratio” value [1] turn out when DWFSSIIEAERQPVAD was run?
Its value is 5.4.

With QIWSLWVEGMMYQPDN as the binder, how does the “phage ELISA signal ratio” value [1] read?
The value was 2.75.

For MPEYWVDWHMEYVQEM, which “phage ELISA signal ratio” value [5] is on record?
The value was 28.1.

GDVSNLSEAMELWRSW was tested. Which “phage ELISA signal ratio” value [7] did it give?
The value was 17.6.

Which “phage ELISA signal ratio” value [6] does the source give for RPAWMDSATWLMIQEW here?
The value was 22.

How did the “phage ELISA signal ratio” value [2] turn out when EPHMLYDMWREWVTAD was run?
The value was 3.14.

EYHPRWGYIMAQASDS was tested. Which “phage ELISA signal ratio” value [4] did it give?
The value was 11.

For QRTMAWKSEDHLMPQS, which “phage ELISA signal ratio” value [4] is on record?
Its value is 14.9.

Which “phage ELISA signal ratio” value [4] does the source give for AARTQWYLAAVAEQAP here?
Its value is 12.9.

For MDWLDLAGQESLFPLW, which “phage ELISA signal ratio” value [7] is on record?
The value was 17.1.

For WEAIWDDMLTVQMPMA, which “phage ELISA signal ratio” value [1] is on record?
The value was 5.

How did the “phage ELISA signal ratio” value [1] turn out when DFMSDMFLQQLDTVGL was run?
Its value is 7.8.

With PEQERINRKTYQMVSR as the binder, how does the “phage ELISA signal ratio” value [4] read?
The value was 13.

For VEFWWSDTSARTLPFK, which “phage ELISA signal ratio” value [4] is on record?
Its value is 9.42.

Which “phage ELISA signal ratio” value [4] does the source give for KKPVPMRWEHTYTETM here?
Its value is 20.2.

QQVFQDHSNHQMMISR was tested. Which “phage ELISA signal ratio” value [4] did it give?
The value was 14.

For RTEPYVHQQPTPQAPA, which “phage ELISA signal ratio” value [4] is on record?
The value was 12.4.

GRWVPWDQNVTTSDES was tested. Which “phage ELISA signal ratio” value [4] did it give?
The value was 23.4.

For VEYLDLANFDPMAGKW, which “phage ELISA signal ratio” value [7] is on record?
Its value is 26.2.

Which “phage ELISA signal ratio” value [6] does the source give for VVFSDYWVDWHVEYMG here?
Its value is 11.9.

Which “phage ELISA signal ratio” value [2] does the source give for SQAMDLNAGWPWDIVM here?
Its value is 8.17.

With HQQGDDWVIAEIPPFR as the binder, how does the “phage ELISA signal ratio” value [3] read?
The value was 19.8.

How did the “phage ELISA signal ratio” value [4] turn out when SARSEPYPSTNFTWTH was run?
Its value is 25.7.

With PRYKPHNRTEPVPLMA as the binder, how does the “phage ELISA signal ratio” value [4] read?
Its value is 18.7.

Which “phage ELISA signal ratio” value [1] does the source give for DMWSQWEEWNAVMPWE here?
Its value is 9.73.

Which “phage ELISA signal ratio” value [4] does the source give for RTEYLNWQEHRTVSKE here?
Its value is 11.

How did the “phage ELISA signal ratio” value [4] turn out when ETQDPPEVRQYTMVSR was run?
Its value is 13.8.

Which “phage ELISA signal ratio” value [8] does the source give for EWSVWDHVPRDWQTVG here?
Its value is 17.7.

With SARTSHWVPMEWNHLQ as the binder, how does the “phage ELISA signal ratio” value [4] read?
Its value is 14.

How did the “phage ELISA signal ratio” value [6] turn out when HPPWWEPWHVEFLLQD was run?
The value was 22.7.

What does the source list for QNIEFVWWHKEWLENQ?
phage ELISA signal ratio [6]: 15.1; phage ELISA signal ratio [5]: 6.38

For QRTMAWKSENHLMPHS, which “phage ELISA signal ratio” value [4] is on record?
The value was 16.4.

With PALSDVWDSIPLEFAW as the binder, how does the “phage ELISA signal ratio” value [1] read?
The value was 6.43.

With EHPHYWTPWHVDYMLR as the binder, how does the “phage ELISA signal ratio” value [5] read?
Its value is 4.41.

Which “phage ELISA signal ratio” value [4] does the source give for RWEPHAWQADQVEATK here?
Its value is 14.

With FDSYWEAAFDQLQMAE as the binder, how does the “phage ELISA signal ratio” value [1] read?
The value was 7.17.

VWPMPQTWAEWQDLLA was tested. Which “phage ELISA signal ratio” value [6] did it give?
The value was 17.7.
